A selection: hits, their analogues and other compounds. The true share with any hit is near 4.3%.
MCF10A rerep – induces DNA re-replication in MCF 10a normal breast cells; AID 624296; Potency, µM (highest dose often 46.1 µM), hits mostly activators; MCF 10A DNA re-replication, Hoechst nuclear intensity, 48 h; 2.9% of 350,000 active; further: nearly all actives have a fitted effect of over 50% in size
SW480 rereplic – DNA re-replication induction in SW480 cells | SW480 DNA re-replication, Hoechst DNA content imaging, 48 h | Potency, µM (doses to about 46.1 µM), actives largely listed as activators | 1.8% of 340,000 active | AID 624297; further: nearly all actives have a fitted effect of over 55% in size
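Quantitative HTS format with DMSO vehicle controls; 48 hr drug incubation at 37 C, then 40 min Hoechst staining and scanning imager measurement at 405 nm excitation.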
Giardia kill – Giardia lamblia killing | AID 540267 | 0.15% of 340,000 active | activity change, % at 7.66 µM, hits read low | Giardia lamblia trophozoite viability; in the data active means activity change below about -80%; inconclusive means between about -30% and that limit;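 further: parasites exposed to compound for two days anaerobically before the ATP read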
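Luminescence from cellular ATP indicates surviving trophozoites (100 cells/well) following 48 hrs anaerobic compound treatment at 37 deg C; signal develops 15-30 min at room temperature.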
uPA generation – inhibitors of cell surface uPA generation; cell surface uPA generation assay, qHTS; Potency, µM (titrated, usually from 38.3 µM), most hits filed as inhibitors; 0.31% of 330,000 active; active means well fitted inhibition curve with a large enough effect; inconclusive means small, poorly fitted or top-dose-only effect; inactive means no such curve, though single readings can be large or run the other way; tested in mouse RAW 264.7 cells; further: nearly all actives have a fitted effect of over 55% in size
Of the large screens only hits and unclear results are named; the others gave an inactive call. Unless noted, the call rests on the fitted dose curve; in most records, active means well fitted activation curve with a large enough effect; inconclusive means small, poorly fitted or top-dose-only effect; inactive means no such curve, though single readings can be large or run the other way.

CCCN1C(=O)S/C(=C/c2ccc(N3CCOCC3)o2)C1=O	MCF10A rerep inconclusive, SW480 rereplic inconclusive
CCCCOC(=O)c1ccc(NC(=O)C(=O)CC(=O)c2ccc(OC)cc2)cc1	MCF10A rerep 15µM
COCCN1C(=O)c2ccc(C(=O)Nc3nccs3)cc2C1=O	MCF10A rerep inconclusive, SW480 rereplic 1.2µM
COc1ccc(Nc2cc(C)c3ccc(O)cc3n2)cc1	MCF10A rerep inconclusive, SW480 rereplic inconclusive
Cc1cccc(N=C2NN=C(c3c(C)[nH]c4ccccc34)CS2)c1	MCF10A rerep 15µM, SW480 rereplic inconclusive
COc1ccc(-c2coc3cc4oc(=O)c5ccccc5c4cc23)cc1F	MCF10A rerep inconclusive, SW480 rereplic 2.5µM
O=c1c(-c2c(O)cc(O)c3c2O[C@H](c2ccc(O)cc2)CC3)c(-c2ccc(O)cc2)oc2cc(O)cc(O)c12	none
O=C(c1ccc(Br)cc1)c1cc(-c2ccccn2)c(N2CCOCC2)s1	MCF10A rerep inconclusive
CC(=O)N1CCC(C(=O)Nc2nnc(C(C)C)s2)CC1	none (no result: MCF10A rerep, SW480 rereplic, uPA generation)
O=c1cc(CN2CCN(S(=O)(=O)c3cccc(Cl)c3)CC2)c2ccc(O)cc2o1	none
CC1CCc2c(sc(NC(=O)C3=COCCO3)c2C(N)=O)C1 (configuration not stated)	uPA generation 7.94µM
Cc1cccc(C2=NN(c3ccc(Br)cc3)[C@@H](C(=O)N3CCOC3=O)[C@@H]2C)c1	MCF10A rerep 5.17µM, SW480 rereplic inconclusive
CCCCn1c(N)c(N(CCC(C)C)C(=O)C2CC(=O)N(c3ccc(OC)cc3OC)C2)c(=O)[nH]c1=O (configuration not stated)	none
N#Cc1c(N2CCN(c3ccc(F)cc3)CC2)nc(N)c2c(N)nc3c(c12)CC(=O)N3C1CC1	none
c1ccc(-c2noc(C34CC5CC(CC(C5)C3)C4)n2)nc1	none
CCCCNc1ncnc2c1cnn2-c1ccc(Cl)cc1	MCF10A rerep inconclusive, SW480 rereplic 8.2µM, uPA generation inconclusive
CN=C1S/C(=C\c2cccc(Cl)c2Cl)C(=O)N1C	none
Cc1ccc(-c2cn3nc(-c4ccccc4)c(-c4ccccc4)nc3n2)cc1	MCF10A rerep inconclusive, SW480 rereplic 18.4µM
CCOC(=O)c1ccc(NC(=O)c2cccc3c2C(=O)N(CC2CCCO2)C3)cc1 (configuration not stated)	none
Cc1cccn2c(=O)c3cc(C(=O)NC4CCCCCC4)sc3nc12	MCF10A rerep inconclusive
COc1ccc(N2C(=O)NC3CC2(C)Oc2ccc(Cl)cc23)cc1OC (configuration not stated)	MCF10A rerep inconclusive, SW480 rereplic inconclusive
Cc1ccc2oc(-c3ccc(C)c(NC(=S)NC(=O)c4cccs4)c3)nc2c1	MCF10A rerep 10µM, uPA generation inconclusive
COc1cc(C(=O)O/N=C2\C=CC(=O)C(C)=C2)cc(OC)c1OC	MCF10A rerep inconclusive, SW480 rereplic 5.8µM
O=C1NC(=Nc2ccccc2Cl)S/C1=C\c1cccc([N+](=O)[O-])c1	MCF10A rerep inconclusive
NCC1CC2c3ccccc3C1c1ccccc12 (configuration not stated)	SW480 rereplic 23.1µM
CSc1cccc(NC(=O)c2cccc3cccnc23)c1	none
CCNC(=S)NCc1ccc(OC)c(OC)c1	none
COc1cccc(-n2nc(C#N)c(Cl)cc2=O)c1	MCF10A rerep 4.5µM, SW480 rereplic inconclusive
COCCn1c(Cc2ccccc2)nnc1SC(C)C(=O)NC1CC1 (configuration not stated)	MCF10A rerep inconclusive
Cc1cccc(NC(=O)c2ccc(N3CCOCC3)c([N+](=O)[O-])c2)n1	none
Cc1ccccc1NC(NC(=O)OCCn1c([N+](=O)[O-])cnc1C)C(Cl)(Cl)Cl (configuration not stated)	Giardia kill -82
N/C(=N\OC(=O)c1cc([N+](=O)[O-])ccc1Cl)c1cccnc1	MCF10A rerep 18.4µM, SW480 rereplic inconclusive
Cc1ccc(NC(=O)c2ncn(CCCN[C@H](C)c3cccc4ccccc34)n2)cc1C	MCF10A rerep inconclusive, SW480 rereplic inconclusive, uPA generation inconclusive
Nc1c(Cl)ncnc1N1CCN(c2ncnc(Cl)c2N)CC1	SW480 rereplic 0.23µM
CCOC(=O)c1c(S(=O)(=O)Nc2ccc(F)cc2Cl)c(C)n(C)c1C	none
O=C1C(=O)c2c(C(=O)c3ccccc3)coc2-c2ccccc21	MCF10A rerep 21µM, SW480 rereplic inconclusive
Cc1ccc(-c2nc(C)sc2CC(=O)OCC(=O)Nc2ccc(F)c(Cl)c2)cc1	none
Cc1cccc(N(C)C(=O)c2cc3cc4ccc(C)cc4nc3o2)c1	MCF10A rerep 10µM, SW480 rereplic inconclusive
CCCn1c(SCC(=O)NC(C)(C)C)nnc1-c1ccco1	none
O=C(O)c1cc2nc(-c3cccs3)cc(C(F)(F)F)n2n1	SW480 rereplic inconclusive
COc1ccc(/C=C/C(=O)NC(=S)NCc2ccccc2)cc1OC	SW480 rereplic 23.1µM
Cc1onc(-c2ccccc2)c1C(=O)O/N=C(\N)c1ccc([N+](=O)[O-])o1	MCF10A rerep inconclusive, Giardia kill inconclusive, uPA generation 4.5µM
COc1ccc(NC(=O)CNS(=O)(=O)c2ccc(Cl)cc2)cc1OC	SW480 rereplic 18.4µM
COc1ccc(CC(=O)N2N=C(c3ccncc3)CC2(O)C(F)(F)F)cc1 (configuration not stated)	MCF10A rerep inconclusive, SW480 rereplic 18µM, uPA generation inconclusive
O=C(NCCCCCCNC(=O)c1ccccc1O)c1ccccc1O	none
O=C(CN1C(=O)c2cccc3cccc1c23)Nc1ccccc1C(=O)NCc1ccco1	MCF10A rerep 21µM
Cc1[nH]c2ccccc2c1/C=C/c1cc[n+](C)cc1	none
Cc1cc(/C=C2\C(=N)N3N=C(S(C)(=O)=O)SC3=NC2=O)c(C)n1Cc1ccccc1	MCF10A rerep 21µM, SW480 rereplic inconclusive
CCN1C(C)=CC(=O)[C@@H](O)[C@H]1c1ccccc1Br	none
Cc1ccc(-c2[nH]c3ccccc3c2C(C[N+](=O)[O-])c2ccco2)cc1 (configuration not stated)	MCF10A rerep 18µM, SW480 rereplic inconclusive
C[C@@H]1C(c2ccccc2)=NN(c2ccc(Br)cc2)[C@H]1C(=O)N1CCOC1=O	MCF10A rerep 14.6µM, SW480 rereplic inconclusive
N#CCC(=O)Nc1sc2c(c1C(N)=O)CCCC2	MCF10A rerep 23µM
CCc1ccccc1NC(=O)Nc1cc(F)ccc1F	SW480 rereplic 29.1µM
Oc1cccc(C(O)CNCc2ccc(-c3ccccc3)cc2)c1 (configuration not stated)	MCF10A rerep 16µM, SW480 rereplic inconclusive
Cc1cc(NC(=O)CSc2[nH]c(=O)cc(C(F)(F)F)c2C#N)no1	none
Cc1ccc(-c2nc3ccccc3o2)cc1NC(=S)NC(=O)c1cc2ccccc2o1	SW480 rereplic inconclusive
